The text below walks through data of PubChem BioAssay (EPA / NIEHS).

Records with an inconclusive call do not appear. Activity calls are given as the source filed them. Rule for the calls, unless noted: active = hit-call score of the fitted dose curve at least 0.9, where 1 is the maximum; inactive = score below 0.9.

A short description of assay [1]: ATG_TAL_CIS: Attagene CIS-FACTORIAL HepG2 Assay for human TAL Basal Promoter (AID 2282966).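 Note: background control endpoint measuring basal TAL promoter reporter mRNA not a specific factor.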 To be noted: HepG2 Attagene cis-factorial TAL promoter reporter; actives raise or lower the signal. A digest of the protocol:
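Fluorescence of labelled reporter cDNA fragments, resolved by capillary electrophoresis, gave the readout. Human HepG2 liver cells carried transiently transfected cis-element reporter units and were treated for 24 hours; activity was fitted bidirectionally against DMSO.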

Assay [2] in a line: ATG_TGFb_CIS: Attagene CIS-FACTORIAL HepG2 Assay for human Transforming Growth Factor (TGF) (AID 2282967). To be noted: HepG2 Attagene CIS TGFb reporter, mRNA transcription; actives raise or lower the signal. A digest of the protocol: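 Transient MRTU transfection of HepG2 (FuGene 6). Dose 24 h. TriZol RNA, oligo(dT) RT, PCR, 6-FAM primer extension, HpaI cut, CE. Bidirectional fit, DMSO = baseline.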

Assay [3] can be described thus: ATG_VDRE_CIS: Attagene CIS-FACTORIAL HepG2 Assay for human Vitamin D Receptor Element (VDRE) (AID 2282968). To be noted: HepG2 VDRE cis-reporter transcription, actives raise or lower the signal. In outline: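 In transiently transfected HepG2 liver cells, gain or loss of reporter mRNA after 24 h exposure is scored relative to DMSO, using fluorescence detection by capillary electrophoresis of RT-PCR products.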

The target in assay [4] is Nuclear receptor subfamily 1 group I member 3 (Homo sapiens) (UniProt Q14994). Description: ATG_CAR_TRANS: Attagene TRANS-FACTORIAL HepG2 Assay for human Constitutive Androstane Receptor (CAR) (AID 2282969; active = hit-call score of the fitted dose curve at least 0.9, where 1 is the maximum;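 note: activators raise reporter mRNA above DMSO so AC50 marks induction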). To be noted: HepG2 Attagene TRANS-FACTORIAL CAR reporter. In outline: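 Readout is reporter mRNA induction, quantified by fluorescent primer extension and capillary electrophoresis after RT-PCR. Cells were HepG2 transiently carrying chimeric NR-Gal4 constructs with GAL4-UAS reporters, treated for 24 h; activity scored upward from DMSO.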
Nuclear receptor subfamily 1 group I member 3 (Homo sapiens), sequence (Q14994 whole entry, looked up, the tested form may be a part): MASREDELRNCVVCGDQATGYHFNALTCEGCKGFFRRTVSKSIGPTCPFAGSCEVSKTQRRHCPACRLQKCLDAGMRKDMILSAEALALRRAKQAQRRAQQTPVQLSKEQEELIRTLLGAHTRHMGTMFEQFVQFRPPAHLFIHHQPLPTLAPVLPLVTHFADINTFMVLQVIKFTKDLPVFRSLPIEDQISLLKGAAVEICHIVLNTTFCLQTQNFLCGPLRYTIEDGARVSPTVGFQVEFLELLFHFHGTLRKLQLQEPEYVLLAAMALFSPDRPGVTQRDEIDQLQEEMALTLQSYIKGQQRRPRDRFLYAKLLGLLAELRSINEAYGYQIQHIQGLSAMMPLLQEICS

Assay [5] has as its target X-box-binding protein 1 (Homo sapiens) (UniProt P17861). Put plainly: ATG_Xbp1_CIS: Attagene CIS-FACTORIAL HepG2 Assay for human X-box Binding Protein 1 (XBP1) (AID 2282972). The conditions noted are these: HepG2 XBP1 cis-element reporter, Attagene multiplex; actives raise or lower the signal. In outline: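 HepG2 cells transiently transfected with cis-regulated multiple reporter transcription units; endogenous transcription factor activity measured 24 hours after chemical dosing. Reporter mRNA quantified by RT-PCR, 6-FAM primer extension, HpaI digestion and capillary electrophoresis; bidirectional fitting versus DMSO.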

Assay [6] can be described thus: ATG_M_19_TRANS: Attagene TRANS-FACTORIAL HepG2 Assay for M19 Transcription Factor (Internal Marker) (AID 2282974; active = hit-call score of the fitted dose curve at least 0.9, where 1 is the maximum). The conditions noted are these: HepG2 Attagene TRANS-FACTORIAL M19 internal marker reporter. In outline:
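Multiplexed TRANS format: HepG2 liver cells bearing transient GAL4-UAS reporter units, chemical treatment 24 h, reporter transcripts quantified by RT-PCR plus capillary electrophoresis. DMSO defines baseline.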

Assay [7] deals with Estrogen receptor (Homo sapiens) (UniProt P03372). Description: ATG_ERa_TRANS: Attagene TRANS-FACTORIAL HepG2 Assay for human Estrogen Receptor alpha (ERa) (AID 2282970; active = hit-call score of the fitted dose curve at least 0.9, where 1 is the maximum). The conditions noted are these: HepG2 Attagene TRANS ERa GAL4 reporter, mRNA. In outline:
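Human liver HepG2, transient transfection of multiple GAL4-UAS reporter units; TRANS format (exogenous NR-Gal4 chimera). 24 h dosing. Readout: reporter mRNA, RT-PCR, 6-FAM primer extension, HpaI digest, capillary electrophoresis. Positive direction vs DMSO.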

Assay [8] deals with Steroid hormone receptor ERR1 (Homo sapiens) (UniProt P11474). Description: ATG_ERRa_TRANS: Attagene TRANS-FACTORIAL HepG2 Assay for human Estrogen-Related Receptor alpha (ERRa) (AID 2282971; active = hit-call score of the fitted dose curve at least 0.9, where 1 is the maximum). The conditions noted are these: HepG2 Attagene TRANS reporter, ERRa transactivation. In outline:
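Reporter transcript induction was quantified by RT-PCR and capillary electrophoresis of FAM-labelled, HpaI-cut products after 24 h treatment of HepG2 cells carrying transiently transfected GAL4-UAS reporter units and an exogenous ERRa-Gal4 fusion; activity scored as increase over DMSO.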

Assay [9] can be described thus: ATG_GAL4_TRANS: Attagene TRANS-FACTORIAL HepG2 Assay for GAL4 (Internal Marker) (AID 2282976; active = hit-call score of the fitted dose curve at least 0.9, where 1 is the maximum). The conditions noted are these: HepG2 Attagene TRANS GAL4 internal marker reporter. In outline:
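First, HepG2 cells were transfected with reporter units under GAL4-UAS control. Next, they were treated with chemical for 24 h. Finally, RNA was reverse-transcribed, PCR-amplified, FAM-labelled and resolved by capillary electrophoresis, with induction scored against DMSO.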

Assay [10] addresses Estrogen-related receptor gamma (Homo sapiens) (UniProt P62508). Put plainly: ATG_ERRg_TRANS: Attagene TRANS-FACTORIAL HepG2 Assay for human Estrogen-Related Receptor gamma (ERRg) (AID 2282977; active = hit-call score of the fitted dose curve at least 0.9, where 1 is the maximum;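 note: hits increase reporter signal over DMSO so potencies reflect activators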). To be noted: HepG2 Attagene TRANS reporter, ERRg transactivation. In outline: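 HepG2 cells transiently transfected with multiplexed GAL4-UAS reporter units and chimeric NR-Gal4 constructs were exposed to test chemicals for 24 h. Reporter mRNA was measured by RT-PCR, 6-FAM primer extension, HpaI digestion and capillary electrophoresis; gain-of-signal versus DMSO.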

Steroid hormone receptor ERR1 (Homo sapiens), sequence (P11474 whole entry, looked up, the tested form may be a part): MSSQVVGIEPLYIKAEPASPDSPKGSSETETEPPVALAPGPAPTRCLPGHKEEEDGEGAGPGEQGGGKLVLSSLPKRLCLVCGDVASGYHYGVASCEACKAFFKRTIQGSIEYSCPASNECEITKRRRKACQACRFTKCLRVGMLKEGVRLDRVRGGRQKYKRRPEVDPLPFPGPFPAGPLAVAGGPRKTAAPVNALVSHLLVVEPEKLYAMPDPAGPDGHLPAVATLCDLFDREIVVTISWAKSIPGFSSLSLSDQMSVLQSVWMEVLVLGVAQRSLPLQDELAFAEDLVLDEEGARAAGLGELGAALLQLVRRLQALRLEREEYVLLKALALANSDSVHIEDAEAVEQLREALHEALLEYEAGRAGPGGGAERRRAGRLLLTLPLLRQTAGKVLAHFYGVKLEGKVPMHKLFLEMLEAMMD
Estrogen-related receptor gamma (Homo sapiens), sequence (P62508 whole entry, looked up, the tested form may be a part): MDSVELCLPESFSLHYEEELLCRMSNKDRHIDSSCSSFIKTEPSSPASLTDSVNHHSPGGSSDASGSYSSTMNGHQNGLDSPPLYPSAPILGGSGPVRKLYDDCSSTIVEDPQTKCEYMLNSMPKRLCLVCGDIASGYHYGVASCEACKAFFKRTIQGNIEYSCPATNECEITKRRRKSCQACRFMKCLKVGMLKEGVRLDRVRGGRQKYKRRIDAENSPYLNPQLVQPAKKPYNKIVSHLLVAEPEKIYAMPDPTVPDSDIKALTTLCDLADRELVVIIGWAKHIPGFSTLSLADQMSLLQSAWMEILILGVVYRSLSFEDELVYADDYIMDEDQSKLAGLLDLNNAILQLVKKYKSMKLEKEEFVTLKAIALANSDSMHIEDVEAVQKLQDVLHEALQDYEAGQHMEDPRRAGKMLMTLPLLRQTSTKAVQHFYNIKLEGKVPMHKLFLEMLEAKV
Estrogen receptor (Homo sapiens), sequence (P03372 whole entry, looked up, the tested form may be a part): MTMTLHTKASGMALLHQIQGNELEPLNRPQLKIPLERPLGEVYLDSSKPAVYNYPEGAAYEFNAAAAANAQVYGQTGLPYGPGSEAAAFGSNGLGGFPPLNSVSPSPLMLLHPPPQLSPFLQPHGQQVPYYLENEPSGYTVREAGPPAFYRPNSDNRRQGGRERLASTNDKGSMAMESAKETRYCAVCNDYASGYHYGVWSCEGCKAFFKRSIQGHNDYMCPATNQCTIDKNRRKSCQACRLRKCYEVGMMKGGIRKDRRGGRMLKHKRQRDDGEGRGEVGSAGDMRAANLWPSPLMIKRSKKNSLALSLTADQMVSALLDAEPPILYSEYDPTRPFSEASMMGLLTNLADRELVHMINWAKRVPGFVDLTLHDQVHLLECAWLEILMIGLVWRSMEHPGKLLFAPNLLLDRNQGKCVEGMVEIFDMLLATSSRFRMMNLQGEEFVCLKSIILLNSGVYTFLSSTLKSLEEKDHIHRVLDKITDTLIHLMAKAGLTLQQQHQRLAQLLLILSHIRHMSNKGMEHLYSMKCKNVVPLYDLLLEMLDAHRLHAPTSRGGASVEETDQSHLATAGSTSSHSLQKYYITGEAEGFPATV
X-box-binding protein 1 (Homo sapiens), sequence (P17861 whole entry, looked up): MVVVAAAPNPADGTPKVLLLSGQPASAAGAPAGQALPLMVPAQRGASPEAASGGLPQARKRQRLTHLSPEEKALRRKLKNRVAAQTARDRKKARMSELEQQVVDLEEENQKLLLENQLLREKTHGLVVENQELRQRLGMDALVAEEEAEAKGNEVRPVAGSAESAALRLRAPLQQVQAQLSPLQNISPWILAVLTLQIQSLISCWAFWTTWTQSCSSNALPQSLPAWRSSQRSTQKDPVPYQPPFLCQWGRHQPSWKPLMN

With `CCCCCCCCCCC(CO)CCCCCCCC` (centres undefined), the outcome in assay [1], in assay [2], in [3], in assay [4], in assay [5] and in [6] was inactive.

`O=C(COc1ccc(Cl)cc1)N1CCN(Cc2ccc3c(c2)OCO3)CC1`: the outcome in assay [1], in [2], in assay [3], in assay [7], in [8] and in assay [5] was inactive. For the same compound, the call in assay [6], in assay [9] and in assay [10] was inactive.

Turning to `Cc1ccc(O)c(C(C)(C)C)c1`, the results for the AC50 in [1], in assay [3] and in assay [5] were 181 µM (active), 100 µM (active) and 142 µM (active), respectively. The outcome in [2], in [4] and in assay [6] was inactive.

With `CC1CCC(C(C)(C)O)CC1` (centres undefined), the result in [1], in [2], in assay [3], in [4], in assay [5] and in assay [6] was inactive. In addition, the call in [9] was inactive.

`CCOC(=O)c1ccccc1OC`: the compound was called inactive in assay [1], in assay [2], in [3], in assay [4], in assay [5] and in assay [10].

Regarding `Cc1c(N(C)C)c(=O)n(-c2ccccc2)n1C`, the call in [1], in [2], in assay [3], in assay [4], in assay [5] and in assay [9] was inactive.

With `O=C1CCCCCCCCCCOCCCCO1`, the call in assay [1], in [2], in assay [3], in [4], in [5] and in assay [6] was inactive.

Consider `CC1(C)OC[C@@H]2O[C@@]3(C(=O)O)OC(C)(C)O[C@H]3[C@@H]2O1`, for which the outcome in assay [1], in assay [2], in assay [3], in [4], in assay [5] and in assay [6] was inactive. The compound was classed as inactive in assay [9].

With `CCCCC/C=C/C=C/C=O`, the result in assay [1], in [2], in [3], in assay [4], in [5] and in assay [9] was inactive.

Take `Cc1c(Cl)c(=O)oc2cc(O)ccc12`: the call in assay [1], in assay [2], in assay [4], in assay [5], in [6] and in assay [9] was inactive. Besides, the AC50 in assay [3] was 149 µM (active).

With `CCCCCCCCCCCCCCCC(=O)O`, the outcome in assay [1], in assay [2], in assay [3], in [4], in assay [5] and in assay [9] was inactive.

For `CC(C)=CCC[C@](C)(O)[C@@H]1CC=C(C)CC1`, the call in [1], in [2], in assay [3], in [4], in [5] and in assay [6] was inactive.

On to `CC(CC(C)(C)C)CC(C)(C)CC(C)(C)C` (centres undefined), for which the compound was called inactive in [1], in assay [2], in [3], in assay [4] and in assay [5].

Regarding `CN(C)c1ccc(O)c2c1C[C@H]1C[C@H]3[C@H](N(C)C)C(=O)C(C(N)=O)=C(O)[C@@]3(O)C(=O)C1=C2O`, the compound was called inactive in assay [1], in [2], in [3], in assay [4], in [5] and in assay [6]. Besides, the compound was called inactive in [9].

As to `CCCCC(CC)COC(=O)/C=C\C(=O)OCC(CC)CCCC` (centres undefined), the call in assay [1], in assay [2], in assay [3], in assay [4], in assay [5] and in assay [6] was inactive. The call in [9] and in [10] was inactive.

For the compound `CCCC(C)C=O` (centres undefined), the compound was classed as inactive in [1], in assay [2], in [3], in [4], in [5] and in [6]. In assay [10], the compound was classed as inactive.

As for `C[Si](O[Si](C)(C)C)O[Si](C)(C)C`, the result in assay [1], in assay [2], in assay [3], in [4], in assay [5] and in assay [6] was inactive.

For the compound `CCCc1ccccc1O`, the call in assay [1], in assay [2], in assay [3], in assay [4], in assay [5] and in assay [9] was inactive.

With `C=O`, the result in [1], in assay [2], in assay [3], in assay [4], in [5] and in assay [6] was inactive. The outcome in [9] and in assay [10] was inactive.

Turning to `NC(=O)NC1NC(=O)NC1=O` (centres undefined), the compound was classed as inactive in [1], in assay [2], in assay [3], in [4], in assay [5] and in [9].

As to `C=COCCOCCOCCOC=C`, the compound was classed as inactive in [1], in assay [2], in [3], in assay [4], in assay [5] and in [9].

As for `CCCC/C=C\CCCCCCCCCC=O`, the call in assay [1], in assay [2], in assay [3], in [8], in [5] and in assay [6] was inactive. Moreover, the compound was called inactive in assay [9] and in [10].

With `Nc1cc(N)cc(C(=O)O)c1`, the compound was called inactive in assay [1], in [2], in assay [3], in assay [7], in [5] and in assay [6]. The compound was called inactive in [9].

As for `COC(=O)C1=C(C)NC(C)=C(C(=O)OCCN(C)Cc2ccccc2)C1c1cccc([N+](=O)[O-])c1` (centres undefined), the outcome in assay [1], in [7], in assay [5] and in assay [6] was inactive. In addition, the AC50 in assay [2] is 131 µM (active); in assay [3] it was 0.227 µM (active).

With `CC(C)(C)c1cc(CCC(=O)NN)cc(C(C)(C)C)c1O`, the compound was called inactive in assay [1], in assay [2], in assay [3], in assay [8], in [5] and in assay [6]. For the same compound, the call in [9] was inactive.

With `CC(c1cc2ccccc2s1)N(O)C(N)=O` (centres undefined), the call in [1], in [2], in assay [3], in assay [7], in assay [5] and in assay [6] was inactive.

Consider `C[C@]12CC[C@H]3[C@@H](CCC4=CC(=O)CC[C@@]43C)[C@@H]1CC[C@@H]2C(=O)CO`, for which the compound was classed as inactive in assay [1], in assay [2] and in assay [5]. Moreover, the figures for the AC50 in [3] and in [7] were 5.34 µM (active) and 1.78 µM (active), respectively.

Regarding `O=C(O)CN(CCN(CC(=O)O)CC(=O)O)CCN(CC(=O)O)CC(=O)O`, the call in assay [1], in assay [2], in assay [3], in [8], in assay [5] and in [6] was inactive. The compound was called inactive in [9] and in assay [10].

With `Cc1ccc(C=O)cc1`, the compound was classed as inactive in [1], in [2], in assay [3], in assay [7], in assay [5] and in assay [6]. For the same compound, the result in assay [9] was inactive.

On to `CC1(C)[C@H](C(=O)OCc2cccc(Oc3ccccc3)c2)[C@@H]1C=C(Cl)Cl`, for which the call in assay [1], in [2], in assay [3], in [7], in assay [5] and in assay [9] was inactive.

Consider `c1ccc(CCCc2ccccn2)cc1`, for which the compound was called inactive in [1], in [7], in [8], in assay [5] and in [10]. The AC50 is 148 µM (active) in assay [2] and 42.9 µM (active) in assay [3].
